Data from the OligoGym collection.
Note: reference of the scale not given here.

These sequences were tested against C2orf82 (assay: pooled miR-30 sensor sort-seq; sequence = guide strand). Conditions: shRNA.
Sequence ACATCGTCTGTGAGCACCGCAG has a sensor-assay potency score (higher = more potent) of -1.82.
In the case of TCGTCTGTGAGCACCGCAGGGG, the sensor-assay potency score (higher = more potent) is reported as -0.778.
ACGAGCGCCAGCACCACGCAGG showed a sensor-assay potency score (higher = more potent) of -1.89.
AACATCGTCTGTGAGCACCGCA gave a sensor-assay potency score (higher = more potent) of 0.28.
CTGTGGAACATCGTCTGTGAGC gave a sensor-assay potency score (higher = more potent) of -2.1.
Sequence ATCGTCTGTGAGCACCGCAGGG has a sensor-assay potency score (higher = more potent) of -1.34.
In the case of TCTCAGCGCGACGACCACGAGC, the sensor-assay potency score (higher = more potent) is reported as -1.5.
With CTCCTGTGGAACATCGTCTGTG the sensor-assay potency score (higher = more potent) was -1.6.
With TCCTGTGGAACATCGTCTGTGA the sensor-assay potency score (higher = more potent) was -0.191.
TGGTCCAGCCGCTCCTGCGCGG showed a sensor-assay potency score (higher = more potent) of -1.68.
Work on TTTCTCAGCGCGACGACCACGA yielded a sensor-assay potency score (higher = more potent) of 0.0474.

Each sequence was assayed against C3orf22 in the same assay as above. Conditions: shRNA.
With TTGGCACCAACCTCTTCTGCAG the sensor-assay potency score (higher = more potent) was -0.633.
Sequence AAAGGTTGCACAGTGGAGGTGG has a sensor-assay potency score (higher = more potent) of 1.05.
With AACCTGTACGGAAACTTCTTGG the sensor-assay potency score (higher = more potent) was -1.12.
With TTCTTGGCAAAATTCTCCTGGG the sensor-assay potency score (higher = more potent) was -0.771.
For TCCTCCACTTCTTACTCTGGTG, the sensor-assay potency score (higher = more potent) was -1.52.
Sequence TCTGTCAGCCACGACAACCTGT has a sensor-assay potency score (higher = more potent) of -0.668.
TTACTCTGGTGAGACTTCTTGC showed a sensor-assay potency score (higher = more potent) of -0.146.
Work on TTCGAGTCGTTTGTGACCTCCC yielded a sensor-assay potency score (higher = more potent) of 0.262.
For TCCACTTCTTACTCTGGTGAGA, the sensor-assay potency score (higher = more potent) was -1.65.
Sequence TTGCACAGTGGAGGTGGTGATG has a sensor-assay potency score (higher = more potent) of -1.21.
Sequence TGTACGGAAACTTCTTGGCAAA has a sensor-assay potency score (higher = more potent) of -1.61.
In the case of TTTATTAGCTTGGTGTAGCTTT, the sensor-assay potency score (higher = more potent) is reported as 0.257.
